Assay [1] can be described thus: qHTS assay to identify small molecule agonists of the vitamin D receptor (VDR) signaling pathway - cell viability counter screen (AID 743224). Further: nearly all actives have a fitted effect of over 50% in size. In short, it runs like this: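 Here cell health was gauged by luminescent ATP detection (CellTiter-Glo, 30 min RT) in VDR-bla cells that had been incubated with test compounds for 16 h at 37C and 5% CO2.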
Background: Quantitative high-throughput screening tests each substance at several concentrations.

Assay [2] is described as follows: qHTS assay to identify small molecule antagonists of the vitamin D receptor (VDR) signaling pathway - cell viability counter screen (AID 743225). Further: nearly all actives have a fitted effect of over 50% in size. Further: potency means the concentration at half of the fitted maximal effect. In short, it runs like this:
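Read-out: CellTiter-Glo luminescence measured 30 min after reagent addition at room temperature. Cells were VDR-bla HEK 293T exposed 16 h at 37C, 5% CO2, to compound with 3 nM final calcitriol agonist.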

Assay [3] is described as follows: qHTS assay to identify small molecule agonists of the NFkB signaling pathway (AID 1159509; active means well fitted curve in the direction sought with a large enough effect in the signal ratio in the repeat runs, not every such curve was filed as active; the % refers to the signal ratio). In short, it runs like this:
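NFkB-bla ME-180 cells with a beta-lactamase reporter under an NF-kB response element were plated overnight, treated with compounds in DMSO for 5 hr at 37 C, then loaded with FRET substrate for 1.5 hr at room temperature.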

The nature of assay [4]: qHTS assay to identify small molecule agonists of the NFkB signaling pathway - cell viability counter screen (AID 1159515; calls by dose curve; further: nearly all actives have a fitted effect of over 55% in size). Put shortly: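 5 hr compound treatment of NFkB-bla ME-180 cells (2,000/well, seeded overnight beforehand), followed by reporter substrate for 1.5 hr. CellTiter-Glo added afterward; luminescence after 30 min RT.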
Assay [5] can be described thus: qHTS assay to identify small molecule agonists of the endoplasmic reticulum stress response signaling pathway - cell viability counter screen (AID 1159517; calls by dose curve;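 further: HeLa cells carrying an ER stress response element beta-lactamase reporter; nearly all actives have a fitted effect of over 50% in size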). In short, it runs like this:
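Counter-screen wells were identical to the reporter wells. Cells were plated at 1,500 per well and dosed for 5 hr, then read for luminescence 30 min after CellTiter-Glo addition.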

Assay [6] can be described thus: qHTS assay to identify small molecule antagonists of the retinoid-related orphan receptor gamma (ROR-gamma) signaling pathway - cell viability counter screen (AID 1159520). Further: nearly all actives have a fitted effect of over 50% in size. In short, it runs like this: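 Tet-on ROR gamma CHO cells were given compounds for 2 hr, then doxycycline hyclate at 1 uM final, and incubated 16 hr at 37 C. Viability was measured as ATP content by CellTiter-Glo luminescence.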

The target in assay [7] is Nuclear receptor ROR-gamma (Homo sapiens) (UniProt P51449). The assay can be described thus: qHTS assay to identify small molecule antagonists of the retinoid-related orphan receptor gamma (ROR-gamma) signaling pathway (AID 1159521; further: nearly all actives have a fitted effect of over 50% in size; further: potency means the concentration at half of the fitted maximal effect). Put shortly:
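CHO Tet-on RORγ, RORE-luc reporter. Cpd 2 h pre-incubation, then dox hyclate 1 uM final, 16 h, 37 C/5% CO2. ONE-Glo luminescence; decrease = antagonist.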

Assay [8] deals with Retinoic acid receptor RXR-alpha (Homo sapiens) (UniProt P19793). Put plainly: qHTS assay to identify small molecule agonists of the RXR signaling pathway (AID 1159527; calls by dose curve; further: nearly all actives have a fitted effect of over 35% in size). In short, it runs like this: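 Read-out: beta-lactamase FRET ratio (405 nm excitation, 460 and 530 nm emission) after 2 hr substrate loading at room temperature. Cells were RXR-alpha-UAS-bla HEK 293T treated with compounds for 16 hr in 2% charcoal-stripped FBS medium.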

Assay [9] is described as follows: qHTS assay to identify small molecule agonists of the RXR signaling pathway - cell viability counter screen (AID 1159529). Further: nearly all actives have a fitted effect of over 50% in size. Put shortly:
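HEK 293T RXRa-bla cells, 2% CS-FBS; 5 h settle; cpd 16 h 37 C, 5% CO2; CellTiter-Glo 30 min RT, luminescence. Tetraoctyl ammonium bromide as positive control.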

The nature of assay [10]: qHTS assay to identify small molecule antagonists of the retinoid acid receptor (RAR) signaling pathway - cell viability counter screen (AID 1159551). Further: nearly all actives have a fitted effect of over 35% in size. Further: potency means the concentration at half of the fitted maximal effect. In short, it runs like this:
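Seed C3RL4 cells; next day add compound, then retinol to 1 uM final; incubate 6 h at 37 C; add CellTiter-Glo; read luminescence after 30 min at RT.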

A short description of assay [11]: qHTS assay to identify small molecule antagonists of the retinoic acid receptor (RAR) signaling pathway (AID 1159552; further: nearly all actives have a fitted effect of over 50% in size). Put shortly: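 Cells of the C3RL4 line were seeded, incubated overnight, then dosed with compounds in DMSO followed immediately by retinol (1 uM final). Six hours later luciferase detection reagent went in; signal was measured after 30 min at RT.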

Assay [12] can be described thus: qHTS assay to identify small molecule agonists of the retinoic acid receptor (RAR) signaling pathway (AID 1159553). Further: potency means the concentration at half of the fitted maximal effect. The settings on record: C3RL4 RARE luciferase reporter, agonist, 6 h; activation: at 73.3 µM (top of the series). In short, it runs like this:
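Activation of retinol signaling was monitored via a RARE luciferase reporter in C3RL4 cells. After 6 hr compound treatment at 37 C, detection reagent was added for 30 min at room temperature before luminescence reading.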

A short description of assay [13]: qHTS assay to identify small molecule agonists of the AP-1 signaling pathway - cell viability counter screen (AID 1159525; calls by dose curve; further: nearly all actives have a fitted effect of over 55% in size). Put shortly:
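AP-1-bla ME-180 cells in Opti-MEM with 0.5% dialyzed FBS, compound exposure 5 h at 37 C in 15-point titration. Viability read in the same wells as ATP content by CellTiter-Glo luminescence, normalised to tetra-n-octylammonium bromide and DMSO controls.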

A short description of assay [14]: qHTS assay to identify small molecule agonists of the estrogen related receptor (ERR) signaling pathway (AID 1224820). In short, it runs like this:
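ERR reporter cells (NTP line) plated 2,000/well, incubated 6 h at 37 C/5% CO2, then pinned with compounds in DMSO and held 18 h at 37 C. One-Glo added; luminescence read after 30 min at room temperature.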

Assay [15] can be described thus: qHTS assay to identify small molecule antagonists of the estrogen related receptor signaling pathway with the pleiotropic PPARgamma coactivator (PGC) cell viability counter screen (AID 1224822;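 further: viability read after 17.5 h compound exposure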). In short, it runs like this: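 Compounds in DMSO, with positive and negative controls, were applied to PGC/ERR cells (2,000/well) and left 17.5 h at 37 C before CellTiter-Fluor detection.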

The nature of assay [16]: qHTS assay to identify small molecule agonists of the estrogen related receptor signaling pathway with the pleiotropic PPARgamma coactivator (PGC) (AID 1224823). Put shortly: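 PGC/ERR reporter cells were seeded, rested 6 h at 37 C/5% CO2, then exposed to compounds in DMSO by pin transfer for 18 h at 37 C. Luciferase activity was read as luminescence after One-Glo reagent and 30 min at room temperature.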

Assay [17] is described as follows: qHTS assay to identify small molecule agonists of the AP-1 signaling pathway (AID 1159526; calls by dose curve).
The subject of assay [18] is estrogen-related receptor alpha (ERRalpha) with PGC-1alpha coactivator, human. Put plainly: qHTS assay to identify small molecule antagonists of the estrogen related receptor signaling pathway with the pleiotropic PPARgamma coactivator (PGC) (AID 1224821; calls by dose curve). Put shortly:
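Cells engineered for PGC/ERR signalling (line from NTP) were plated 6 h at 37 C/5% CO2, then exposed to DMSO-dissolved compound for 18 h at 37 C. Luciferase activity was read by One-Glo luminescence after 30 min at room temperature.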

Molecules are shown by their SMILES. Results filed as inconclusive are left out. A number with no mark means an inactive call. The source made the active and inactive calls. Unless noted, the call rests on the fitted dose curve; in most records, active means well fitted curve in the direction sought with a large enough effect in the repeat runs; inconclusive means weak or mixed curves; inactive means no such curve, though single readings can be large; an effect the other way counts as inactive or inconclusive.

Sequence of Retinoic acid receptor RXR-alpha (Homo sapiens) (P19793 whole entry, looked up): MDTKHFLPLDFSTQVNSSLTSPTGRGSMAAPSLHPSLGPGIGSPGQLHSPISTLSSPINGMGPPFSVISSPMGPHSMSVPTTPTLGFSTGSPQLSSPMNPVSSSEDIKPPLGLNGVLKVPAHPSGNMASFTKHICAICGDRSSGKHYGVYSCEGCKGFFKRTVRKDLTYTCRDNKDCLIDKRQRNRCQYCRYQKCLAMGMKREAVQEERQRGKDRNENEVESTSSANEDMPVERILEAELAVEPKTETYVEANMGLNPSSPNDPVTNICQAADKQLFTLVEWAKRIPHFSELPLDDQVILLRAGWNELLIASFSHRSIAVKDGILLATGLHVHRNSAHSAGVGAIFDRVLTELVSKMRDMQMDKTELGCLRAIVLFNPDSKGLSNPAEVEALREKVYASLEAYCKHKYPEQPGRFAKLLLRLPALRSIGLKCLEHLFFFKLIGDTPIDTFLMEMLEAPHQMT

In the case of `CCOC(=O)OC(C)OC(=O)[C@@H]1N2C(=O)[C@@H](NC(=O)[C@H](N)c3ccccc3)[C@H]2SC1(C)C` (stereo partly drawn), the Potency entry in [1], in assay [2], in assay [3], in assay [4], in assay [5] and in assay [6] was “inactive” each time. Further, the Potency entry in [7], in [8], in [9], in [10], in assay [11] and in assay [12] was “inactive” each time.

As for `COc1ccccc1Oc1c(NS(=O)(=O)c2ccc(C(C)(C)C)cc2)nc(-c2ncccn2)nc1OCCO`, the Potency result in assay [2], in [3], in [4], in [5], in assay [6] and in assay [13] was “inactive” throughout. Besides, the Potency result in [9], in assay [10], in assay [11] and in [12] was “inactive” each time. Moreover, the Potency in assay [7] is 18.8 µM (active).

As to `C[C@H]1c2cccc(O)c2C(O)=C2C(=O)[C@]3(O)C(O)=C(C(N)=O)C(=O)[C@@H](N(C)C)[C@@H]3[C@@H](O)[C@@H]21`, the Potency result in assay [1], in assay [2], in [3], in assay [4], in assay [5] and in assay [13] was “inactive” throughout. For the same molecule, the Potency entry in [9] and in [10] was “inactive” each time. In addition, the Potency in assay [7] was 29.8 µM (active). For the same molecule, the result in assay [14], in [15] and in assay [16] was inactive.

With `CN1C(C(=O)Nc2ccccn2)=C(O)c2sccc2S1(=O)=O`, the Potency entry in assay [3], in [4], in [5], in [6], in assay [7] and in [13] was “inactive” throughout. The Potency entry in assay [8], in [9], in [10] and in [11] was “inactive” each time. For the same molecule, the Potency in assay [12] is 29.8 µM (active).

As to `COc1ccc(OC(=O)N(CC(=O)O)Cc2ccc(OCCc3nc(-c4ccccc4)oc3C)cc2)cc1`, the Potency result in assay [1], in assay [2], in assay [3], in assay [4], in assay [5] and in [6] was “inactive” each time. For the same molecule, the Potency result in [13], in assay [17], in assay [9] and in assay [10] was “inactive” each time.

With `CCCCN1CCCC1C(=O)Nc1c(C)cc(C)cc1C` (stereo not drawn), the Potency entry in [2], in assay [3], in [4], in assay [5], in assay [6] and in [13] was “inactive” each time. For the same molecule, the Potency entry in [8], in assay [10], in assay [11] and in assay [12] was “inactive” in each case.

On to `CC1=Nc2ccc3ccccc3c2C1(C)C`, for which the Potency entry in assay [1], in assay [2], in assay [3], in [4], in assay [5] and in assay [6] was “inactive” throughout. In addition, the Potency entry in assay [13], in assay [9], in [10] and in [11] was “inactive” in each case.

`CCCC(C(=O)OCCN(CC)CC)(c1ccccc1)c1ccccc1`: in [2], the Potency is 19 µM (active). The Potency result in assay [3], in assay [4], in assay [5], in assay [6] and in [13] was “inactive” throughout. The result in assay [14], in [18] and in assay [16] was inactive.

Consider `Cc1cscn1`, for which the Potency entry in assay [1], in assay [2], in [3], in assay [4], in [5] and in assay [6] was “inactive” in each case. Also, the Potency result in assay [13], in assay [17], in [9] and in assay [10] was “inactive” each time.

In the case of `CC1(C)[C@@H](OC(=O)CCC(=O)O)CC[C@]2(C)[C@H]3C(=O)C=C4[C@@H]5C[C@@](C)(C(=O)O)CC[C@]5(C)CC[C@@]4(C)[C@]3(C)CC[C@@H]12`, the Potency result in assay [1], in [2], in assay [3], in assay [4], in [5] and in [6] was “inactive” each time. Further, the Potency entry in assay [7], in assay [13], in assay [9], in assay [10], in assay [11] and in [12] was “inactive” in each case.

Take `CC(=O)OCCN(CCOC(C)=O)c1ccc(N=Nc2ccc([N+](=O)[O-])cc2C#N)cc1`: the Potency result in assay [1], in [2], in [3], in assay [4], in assay [5] and in [7] was “inactive” each time. The Potency entry in [13], in assay [17], in assay [9] and in assay [11] was “inactive” each time. Further, in assay [10], the Potency was 48.6 µM (active).

(Values after PubChem BioAssay (Tox21).)
